Among the data in PubChem BioAssay (NCATS) are Potency values, retold here.

Inconclusive results are not listed. Entries that show only a call come without a potency. Active and inactive are the calls of the source. Calls follow the shape of the dose curve; as a rule, active = well fitted inhibition curve with a large enough effect; inconclusive = small, poorly fitted or top-dose-only effect; inactive = flat fitted curve, though single readings scatter.

For the assay, the target named is Calcium and integrin-binding protein 1 (Homo sapiens) (UniProt Q99828). Put plainly: Primary qHTS for Identification of Calcium Integrin Binding Protein 1 (CIB1) Competitor (AID 1508620).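 Also: GST tagged CIB1 binding a fluorescein labelled alphaIIb integrin peptide tracer; top concentration of the series differs between compounds.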 The note with it: CIB1-GST / FITC-alphaIIb peptide fluorescence polarization; series mostly up to 114 µM. Summed up: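 CIB1-GST (1 uM final) and compound incubated 15 min at room temperature before adding FITC-alphaIIb peptide tracer (100 nM final). Competition for binding read by fluorescence polarization (ex 480, em 540) after another 15 min at room temperature.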
Sequence of Calcium and integrin-binding protein 1 (Homo sapiens) (Q99828 whole entry, looked up): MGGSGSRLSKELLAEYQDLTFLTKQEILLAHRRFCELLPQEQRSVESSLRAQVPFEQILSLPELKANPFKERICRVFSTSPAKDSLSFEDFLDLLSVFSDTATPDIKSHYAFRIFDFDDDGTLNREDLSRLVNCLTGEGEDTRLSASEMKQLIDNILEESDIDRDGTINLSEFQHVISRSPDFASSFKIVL
With `O=C(O)c1ccc2c(c1)C(=O)N([C@H](Cc1c[nH]c3ccccc13)C(=O)O)C2=O`, the Potency result was “inactive”.
Next, `Cn1c2cc(B(O)O)sc2c2cnn(Cc3ccc(F)cc3F)c(=O)c21`: “inactive”.
As to `FC(F)(F)c1ccccc1-c1nc(NCc2ccc(-c3cccnc3)cc2)c2[nH]cnc2n1`, the Potency result was “inactive”.
The value for `CCn1cnc2c(NCCc3cccnc3)nc(C#N)nc21` was “inactive”.
Next, `O=C(Nc1ccccc1)c1cccs1`: “inactive”; `COc1ccc(-c2ccc3ncnc(NCCc4cnc[nH]4)c3c2)cc1OC`: “inactive”.
Next, `CCCCN(C)C(=O)Cn1nc(-c2ccncc2)ccc1=O`: “inactive”.
Consider `COc1ccc(/C=C2/C(=O)Nc3ccccc32)cc1O`, for which the Potency entry was “inactive”.
Next, `NC(=O)C1CCN(c2nc(-c3ccccc3[N+](=O)[O-])cs2)CC1`: “inactive”.
For the compound `O=S(=O)(c1ccc2c(c1)OCCO2)N1CCCN(S(=O)(=O)c2c(F)cccc2F)CC1`, the Potency result was “inactive”.
With `COc1ccc(C2=Nn3c(nnc3-c3cccc(OC)c3OC)SC2)cc1OC`, the Potency entry was “inactive”.
Turning to `O=S1(=O)N=C(Oc2ccc(C(F)(F)F)cc2)c2ccccc21`, the Potency entry is “inactive”.
Next, `CC(C)c1ccccc1-c1ncc(F)c(NCC2CCN(c3cnccn3)C2)n1` (stereo not drawn): “inactive”; `COC(=O)C1CCN(C(=O)c2ccc3c(c2)ncn3-c2cccc(C)c2)CC1`: “inactive”.
The value for `COc1ccc(-c2nnc3n2N=C(c2ccc(OC)c(OC)c2)CS3)cc1` was “inactive”.
As to `COc1ccc(-c2nc3ccccc3c(=O)n2Cc2ccccc2)cc1CNc1ccc(NC(C)=O)cc1`, the Potency entry was “inactive”.
Turning to `COCC(=O)NCCc1nc2ccccc2n1CCOc1ccc(C)cc1`, the Potency result was “inactive”.
For `O=C(Nc1cccc(-c2nn3c(=O)cc(N4CCNCC4)nc3s2)c1)c1ccncc1`, the Potency result was “inactive”.
